HTT cytoprotect – protects HTT-Q103 PC12 cells, measured by ATP. 230,000 tested, 0.14% active. Potency, µM (titrated, usually from 56.4 µM), usual class: activators. PC12 HTT-Q103 induced, cytoprotection, ATP luminescence, 40 h; further: nearly all actives have a fitted effect of over 45% in size
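Compounds were screened for protection of PC12 cells against cell death after tebufenozide induction (100 nM final) of mutant Huntingtin exon 1 (Q103) fused to GFP.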
HttQ103 aggreg – reduces HttQ103-GFP aggregates in PC12 cells; Potency, µM (series often up to 46.1 µM), actives largely listed as inhibitors; 220,000 tested, 1.1% active; PC12 HttQ103-GFP aggregates, Acumen cytometry, 40 h; further: nearly all actives have a fitted effect of over 60% in size
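PC12 cells stably carrying ecdysone-inducible HTT exon 1 Q103–GFP were induced with tebufenozide (100 nM final) and treated with library compounds in titration. GFP aggregates in lysates were counted by laser scanning cytometry.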
IMPase inh – IMPase inhibition in cells. CHO-M1 cells, IP1 accumulation, HTRF TR-FRET ratio. inhibition (IP1 accumulation), % at 46.1 µM. 120,000 tested, under 10 active; active means well fitted curve in the direction sought with a large enough effect in the signal ratio, not every such curve was filed as active; inconclusive means small, poorly fitted or top-dose-only effect, or a change in a side signal; inactive means no such curve, though single readings can be large or run the other way; the % refers to the signal ratio;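 further: cells stimulated with carbachol in lithium chloride buffer; higher means more IMPase inhibition seen as more IP1 and lower FRET ratio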
Target sequence (P97697 whole entry, looked up): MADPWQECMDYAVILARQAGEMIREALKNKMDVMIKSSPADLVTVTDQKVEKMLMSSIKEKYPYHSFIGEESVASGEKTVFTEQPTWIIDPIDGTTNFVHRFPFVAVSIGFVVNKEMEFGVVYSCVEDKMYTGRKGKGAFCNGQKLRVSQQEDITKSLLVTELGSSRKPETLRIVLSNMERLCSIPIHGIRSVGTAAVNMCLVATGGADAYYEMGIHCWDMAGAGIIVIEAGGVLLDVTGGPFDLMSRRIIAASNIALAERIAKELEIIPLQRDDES
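CHO-M1, 2000 cells/well, cultured 16–30 h; cpd up to 46 uM; carbachol (50 uM solution, stimulation buffer w/ 50 mM LiCl, pH 7.4), 30 min 37C; IP-One TR-FRET, 10 min RT; Ex 320/Em 665, 620; Hill-fit AC50.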
NPSR antag – neuropeptide S receptor (human) antagonism, cAMP | Q6W5P4 | CHO-NPSR cells, cAMP TR-FRET, antagonist mode | Potency, µM (highest dose often 38.3 µM), hits mostly inhibitors | 220,000 tested, 1% active; further: nearly all actives have a fitted effect of over 50% in size
Target sequence (Q6W5P4 whole entry, looked up): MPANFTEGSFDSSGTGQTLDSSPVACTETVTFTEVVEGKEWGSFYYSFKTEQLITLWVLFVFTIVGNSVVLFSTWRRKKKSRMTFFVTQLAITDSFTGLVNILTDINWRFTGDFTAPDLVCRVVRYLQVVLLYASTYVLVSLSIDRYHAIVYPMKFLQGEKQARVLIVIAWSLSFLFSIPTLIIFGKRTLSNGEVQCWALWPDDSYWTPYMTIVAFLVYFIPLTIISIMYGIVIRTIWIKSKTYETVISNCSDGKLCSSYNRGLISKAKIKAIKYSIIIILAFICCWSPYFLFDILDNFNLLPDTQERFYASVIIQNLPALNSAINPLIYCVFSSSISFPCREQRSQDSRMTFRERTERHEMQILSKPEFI
LMNA splice mod – changes lamin A minigene splicing in HeLa cells | AID 1487 | HeLa LMNA splicing GFP/RFP minigene ratio, 48 h | 200,000 tested, 0.01% active | Potency, µM (doses to about 46.1 µM), usual class: inhibitors; active means well fitted inhibition curve with a large enough effect in the signal ratio, with a control signal flat, not every such curve was filed as active; inconclusive means small, poorly fitted or top-dose-only effect, or effect the other way, or a change in a side signal; the % refers to the signal ratio
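S3 HeLa cells stably expressing lamin A-EGFP splicing minigene plus DsRed2, 600 cells/well, 48 h compound exposure at 37C. Laser-scanning cytometry; analysed as GFP (500-530 nm)/RFP (575-640 nm) total intensity ratio; 0.5% DMSO vehicle.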
IMPase Li inh – membrane-permeable IMPase blocker, potentiated with lithium | Potency, µM (titrated, usually from 59.4 µM), actives largely listed as inhibitors | CHO-M1 cells, IP1 TR-FRET (IP-One), carbachol + lithium | 210,000 tested, 0.35% active;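 further: IP1 builds up when IMPase is blocked and the TR-FRET signal falls; nearly all actives have a fitted effect of over 50% in size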
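Readout is a homogeneous TR-FRET IP1 immunoassay (Ex 320, Em 665 and 620), where raised cytosolic IP1 lowers signal. Cells were CHO-M1 treated 30 min at 37C with test compounds plus a little lithium; AC50 values came from Hill-equation fitting.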
Numbers stand for hits; . = inactive; ? = inconclusive; / = no result given; [ ] = another dose, or the depositor's remark. Shown are actives, neighbours in structure and some others; about 1.6% of the full set was active somewhere. Unless noted, the call rests on the fitted dose curve; in most records, active means well fitted curve in the direction sought with a large enough effect; inconclusive means small, poorly fitted or top-dose-only effect, or another doubt; inactive means no such curve, though single readings can be large; an effect the other way counts as inactive or inconclusive.

SMILES	HTT cytoprotect	HttQ103 aggreg	IMPase inh	NPSR antag	LMNA splice mod	IMPase Li inh
Cc1ccc2nc(-c3ccccn3)c(Nc3ccccc3C)n2c1	.	?	/	13µM	.	.
CCc1ccc(C(=O)COC(=O)c2ccc(-c3nnc(-c4ccccc4)o3)cc2)cc1	.	.	.	.	.	3.55µM
Cc1nc(NC(=O)c2ccc(F)cc2)sc1C(=O)Nc1ccc2c(c1)CCC2	.	.	.	.	.	22µM
COc1ccc(N2C3=C(CC4=C2CCCC4=O)C(=O)CCC3)cc1	.[10 µM]	.	.	.	.	.
COc1cc(C2CC(=O)Nc3c2c(=O)nc2c(C)cccn32)cc(OC)c1OC (stereo not given)	.	.	/	.	.	.
COc1cccc(Nc2cc(-c3ccccc3)nc(C)n2)c1	/	/	/	/	.	/
COc1ccc(CCN2C(=O)C3C4C=CC(C5CC45)C3C2=O)cc1OC (stereo not given)	.[10 µM]	.[9.22 µM]	/	.	/	.
COc1ccc(C(=O)c2ccccc2)c(O)c1O	/	/	/	/	.	.
Cc1ccc(-n2nc3c([n+]2[O-])CCc2c-3no[n+]2[O-])cc1	?	12.6µM	.	.	?	.
CCc1nnc(NC(=O)CSc2nc(-c3ccccc3)nc3ccccc23)s1	.[10 µM]	.	/	.	.	10µM
N=C1S/C(=C\c2ccco2)C(=O)N1c1nccs1	.	.	/	6.31µM	?	.
C[C@@H](N)CCCP(=O)(O)O	.	/	/	/	/	.
N[C@H](C(=O)O)C1C(C(=O)O)C1C(=O)O (stereo not given in full)	.	/	/	/	/	.
CC1(C)C(=O)NC2=C1C(=O)C(=O)c1ccccc12	.	/	?	/	/	.
Cc1nn(C)c(C)c1/C=C/C(=O)O	11µM	.	/	.	.	.
Cc1ccccc1OCCSCc1nc2ccccc2[nH]1	.[10 µM]	3.55µM	.	.	?	.
O=C(O)CNC(=O)c1ccc([N+](=O)[O-])cc1	.	/	/	/	/	.
O=C(O)/C=C/c1ccc2noc(-c3ccccc3)c2c1	.	3.98µM	/	.	?	.
Nc1cc(Cl)c([N+](=O)[O-])cc1O	.	/	/	/	/	.
O=C(c1cc(COc2c(F)cccc2F)on1)N1CCC(c2ccncc2)CC1	.	20µM	/	.	/	.
Cc1cc(=O)cc2oc3cc(N)c(-c4c(C)cc(O)cc4O)c(C)c3nc1-2	.[1.9 µM]	/	.	/	/	.
CCCCC(CC)CNC(=O)Cc1ccc(-n2c(=O)[nH]c3ccccc3c2=O)cc1 (stereo not given)	/	/	/	/	.	/
CN(C)c1nc(-c2ccccn2)nnc1-c1ccccc1	.	.[9.22 µM]	.	.	?	.
O=C(O)C/C=C\CC(=O)O	.[10 µM]	/	/	/	/	.
Cc1ccc(-c2cc(C(=O)O)c3cc(Br)ccc3n2)o1	/	.	/	.	.	11µM
SMILES	HTT cytoprotect	HttQ103 aggreg	IMPase inh	NPSR antag	LMNA splice mod	IMPase Li inh
COc1ccc2nc(NC(=O)C3CCN(S(=O)(=O)c4cccs4)CC3)sc2c1	.	?	.	.	?	.
COC(=O)c1ccc2c(=O)n3c(nc2c1)SCC(c1ccccc1)=N3	.	.	.	?	.	10µM
COc1ccc(Cc2nnc(N/N=C/c3ccc(O)cc3)[nH]c2=O)cc1OC	.[10 µM]	1.12µM	.	.	?	.
O=C(O)c1cccc(CN2CCCCC2)c1	.[10 µM]	/	/	/	/	.
c1ccc2c(c1)Nc1cc3ccccc3cc1S2	.[10 µM]	.[9.22 µM]	/	?	.	/
CCn1ccc2cc(OC)ccc2c1=S	.	.	?	.	.	11.2µM
C=CCNC(=O)N1CCc2nc(COc3ccccc3)c3c(c2C1)CO[C@@H](C)C3	.[10 µM]	/	/	/	.[9.22 µM]	.
O=c1[nH]n2c(=O)c3c([nH]c2c1N=Nc1cccc(Cl)c1)CCC3	/	.	/	.	?	.
O=C(CSc1c2c(nc3cc(Cl)ccc13)CCCC2)NCc1ccco1	12.6µM	/	.	?	?	.
CCCN(CCc1cccs1)[C@H]1CCc2c(O)cccc2C1	.	.	/	/	/	/
C/C(CC/C(C)=N/O)=N/O	.[10 µM]	/	/	/	/	.
CCOc1ccccc1C1CC(=O)NC2=C1C(=O)CC(C)(C)C2 (stereo not given)	.	35.5µM	.	.	.	.
O=C(CSc1nc(C2CCCCC2)nc2ccccc12)NCc1ccco1	.[10 µM]	.[9.22 µM]	/	.	/	.
CCC(Cc1c(I)cc(I)c(O)c1I)C(=O)O (stereo not given)	?	.	/	/	/	/
COc1cc(/C=C2/C(=O)ON=C2c2ccccc2)ccc1O	.[10 µM]	.	/	?	?	.
CCCOc1ccc(C2C(C(=O)c3ccc(C)o3)=C(O)C(=O)N2Cc2cccnc2)cc1 (stereo not given)	.[0.074 µM]	.	.	?	.	10µM
COc1cccc(/C=N/Nc2ncnc(Cl)c2N)c1O	.[10 µM]	?	/	.	?	.
O=C(Nc1ccc(Cl)cc1)N1CCC(c2nc(-c3ccccc3Cl)no2)CC1	.	11.2µM	.	?	?	.
O=P(c1ccccc1)(c1ccccc1)c1nc(-c2ccccc2)oc1NCc1ccccc1	.	11.2µM	/	?	?	.
COc1ccc2c(c1)OC(C)(C)C(c1ccccc1)C2c1ccc(OCCN2CCCC2)cc1 (stereo not given)	.	?	/	/	/	/
O=C(COc1ccc(Br)cc1CNCCc1ccccc1)NCc1ccccc1	.	12.6µM	/	.	/	.
CCc1ccccc1NC(=O)CSc1nc2c(c(-c3ccco3)c1C#N)CCCC2	.	.[9.22 µM]	.	?	.	?
COc1ccc2cc3c(N)nn(C(=O)Cc4ccc(Cl)cc4)c3nc2c1	.	7.94µM	.	.	.	.
O=S(=O)(Nc1cc(Sc2ncn[nH]2)c(O)c2ccccc12)c1ccccc1	.	4.47µM	/	.	/	.
CCN(CC)c1nc(-c2ccccn2)nc(-c2ccccc2)c1C#N	.	5.01µM	/	.	?	.
SMILES	HTT cytoprotect	HttQ103 aggreg	IMPase inh	NPSR antag	LMNA splice mod	IMPase Li inh
CCc1nnc(NC(=O)CSc2ccc(-c3ccc(F)cc3)nn2)s1	.	.[9.22 µM]	/	.	/	.
CCOC(=O)C1=C(C)NC(=O)NC1c1ccc2c(c1)OCCO2 (stereo not given)	.	.	.	.	.	.
Oc1ccc(N=Nc2n[nH]c(-c3ccc(Cl)cc3)n2)cc1	.	17.8µM	.	.	?	.
Cc1cc(OCC(=O)Nc2sc3c(c2C#N)CCC(C)C3)ccc1Cl (stereo not given)	/	/	.	/	/	/
Cc1cc(O)c(C)c2c1CC[C@H]1[C@H](C)C(=O)O[C@H]21	.	/	/	/	/	.
Nc1cc(-c2ccc(Br)cc2)nn1S(=O)(=O)c1cccc2nsnc12	.	25µM	.	.	.	.
O=C(Nc1cccc(C(F)(F)F)c1)N1CCC(c2nc(-c3ccc(F)cc3)no2)CC1	.[10 µM]	22.4µM	.	.	?	.
COc1ccc(-c2cc(C(F)(F)F)nc(S(=O)(=O)CCCC(=O)Nc3cc(C)on3)n2)cc1OC	.	?	/	.	4µM	.
O=C(Nc1ccccc1)Nc1ccc(S(=O)(=O)N2CCCCC2)cc1	.[10 µM]	13µM	.	.	?	.

Screening data from PubChem BioAssay.
